Compound activity: PubChem BioAssay, National Center for Advancing Translational Sciences (NCATS)
D2 ag-1 – Beta-Arrestin HTS for Positive Allosteric Modulators of the Human D2 Dopamine Receptor: Agonists; DiscoveRx PathHunter D2 beta-arrestin, luminescence, 90 min; 100% = 57 uM dopamine signal; activation, % (concentration not given with the values); 0.084% of 360,000 active; in the data active = activation above about 40%
Target sequence (P14416 whole entry, looked up): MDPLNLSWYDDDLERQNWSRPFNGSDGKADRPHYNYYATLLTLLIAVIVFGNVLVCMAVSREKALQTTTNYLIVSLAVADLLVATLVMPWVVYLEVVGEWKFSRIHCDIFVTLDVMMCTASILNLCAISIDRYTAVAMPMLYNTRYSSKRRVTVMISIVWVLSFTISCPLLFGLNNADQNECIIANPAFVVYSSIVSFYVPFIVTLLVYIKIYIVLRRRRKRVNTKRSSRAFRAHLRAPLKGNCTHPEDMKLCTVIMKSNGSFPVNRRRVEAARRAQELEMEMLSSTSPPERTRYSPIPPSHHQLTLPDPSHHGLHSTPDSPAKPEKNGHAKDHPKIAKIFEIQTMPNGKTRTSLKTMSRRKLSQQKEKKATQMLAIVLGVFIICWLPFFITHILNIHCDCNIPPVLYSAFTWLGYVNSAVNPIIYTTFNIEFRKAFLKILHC
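DiscoveRx PathHunter D2 beta-arrestin cells (2,100/well) attached overnight, then compound-stimulated 90 min at 37 C in HBSS/10 mM HEPES/0.1% Tween-20 buffer; beta-galactosidase complementation read by luminescence after 1 h at ambient temperature. Dopamine 57 uM final (EC100) as control.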
D2 PAM-1 – Beta-Arrestin HTS for Positive Allosteric Modulators of the Human D2 Dopamine Receptor: Potentiators | D(2) dopamine receptor (Homo sapiens), P14416 | DiscoveRx D2 beta-arrestin cells, luminescence, 90 min; 100% = 57 uM dopamine signal | potentiation, % (test concentration not listed) | 0.23% of 360,000 active; in the data active = potentiation above about 50%
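PathHunter D2 cells, attached overnight at 37 deg C, received compound in DMSO plus dopamine at EC20 (50 nM final) for 90 min at 37 deg C. Beta-arrestin recruitment was read as luminescence after 1 h with detection reagent at ambient temperature.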
D2 ag-2 – HTS Assay for Allosteric Agonists of the Human D2 Dopamine Receptor: Primary Screen for Agonists; HEK293 T-REx D2 cells, calcium flux agonist mode; AID 485358, 2010; 0.53% of 340,000 active; D(2) dopamine receptor (Homo sapiens), P14416; activation, % at 2 µM;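 active = activation over 3 SD above normal in the single-dose calcium agonist read, cut at about 30% in these data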; note: 0% is about no effect
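Tetracycline-induced HEK293 T-REx cells with force-coupled D2 receptor, plated overnight at 30 C, loaded with no-wash calcium dye. After a 10 s baseline, compound was pin-added and calcium flux read kinetically for 180 s; calcium rises flagged agonists.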
D2 antagonist – HTS Assay for Allosteric Antagonists of the Human D2 Dopamine Receptor: Primary Screen for Antagonists | AID 485344, 2010 | 2% of 340,000 active | inhibition, % at 10 µM | D(2) dopamine receptor (Homo sapiens), P14416 | HEK293 TREx D2 cells, calcium flux, dopamine EC80; in the data active = inhibition above about 30%; inactive = below that, where a call was filed; note: 0% is about no effect
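Inhibition of EC80 dopamine-driven calcium flux, recorded kinetically, defines activity here; cells are a tetracycline-induced HEK293 T-REx line expressing force-coupled D2.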
D2 PAM-2 – HTS Assay for Positive Allosteric Modulators of the Human D2 Dopamine Receptor: Primary Screen for Potentiators | D(2) dopamine receptor (Homo sapiens), P14416 | HEK293 T-REx D2, calcium flux, EC20 dopamine potentiation | 0.34% of 340,000 active | potentiation, % at 10 µM;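 active = potentiation over 3 SD above the plate norm, cut at about 30% in these data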; note: 0% is about no effect
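Tetracycline-induced Hek293 Trex D2 cells, force-coupled to calcium, loaded with no-wash calcium dye. Compound added with 180 s kinetic read for agonism, then EC20 dopamine and a further 180 s read for potentiation.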
* hit, by the source's call. Shown are actives, neighbours in structure and some others; about 2.4% of the full set was active somewhere.

What do the screens show for `Cc1ccc(CNC(=O)C2CCCN(S(=O)(=O)c3ccc4c(c3)oc(=O)n4C)C2)cc1` (stereo not drawn)?
D2 ag-2: 0; D2 PAM-2: -10

What do the screens show for `Cc1c(Cl)cccc1NC(=O)N1CCN(C(=O)c2ccco2)CC1`?
D2 ag-1: -4; D2 PAM-1: -4; D2 ag-2: 31*; D2 antagonist: -4; D2 PAM-2: -3

Results for COc1ccc(-n2ccnc(NCc3cccs3)c2=O)cc1OC ?
D2 ag-2: 0; D2 PAM-2: 7

How did CCc1cccc(NC(=O)CCn2c(=O)c3cccn3c3cccnc32)c1 do in these assays?
D2 ag-2: 1; D2 PAM-2: -3

What do the screens show for `Cc1ccc2c(cnn2C(=O)CCCC(=O)NCc2ccc(Cl)cc2)c1`?
D2 ag-1: -6; D2 PAM-1: -8; D2 ag-2: 0; D2 antagonist: 9; D2 PAM-2: 4

Results for CC(=O)Nc1sc(N/N=C/c2ccccc2F)nc1-c1ccc(C)cc1 ?
D2 ag-1: 41*; D2 PAM-1: 15; D2 ag-2: -2; D2 antagonist: 5; D2 PAM-2: -2

Results for Cc1cc2ccc(C)c(C)c2nc1SCC(=O)c1cccs1 ?
D2 ag-1: -3; D2 PAM-1: -7; D2 ag-2: 2; D2 antagonist: 60*; D2 PAM-2: -8

What do the screens show for `Nc1c(C(=O)Nc2ccccc2Cl)c2ccccn2c1C(=O)c1ccccc1`?
D2 ag-2: 1; D2 PAM-2: -8

Results for CCn1nc(C)c(CN2CCC(C(=O)Nc3cccc(-c4cccc(F)c4)c3)CC2)c1C ?
D2 ag-1: 3; D2 PAM-1: -5; D2 ag-2: -2; D2 antagonist: 38*; D2 PAM-2: -18

What do the screens show for `N#CCC(=N)N1CCN(c2cccc(Cl)c2)CC1`?
D2 ag-1: 0; D2 PAM-1: -22; D2 ag-2: 1; D2 antagonist: 63*; D2 PAM-2: -15

How did Cc1ccccc1N1CCN(Cc2c[nH]c3ccccc23)CC1 do in these assays?
D2 ag-1: -4; D2 PAM-1: -19; D2 ag-2: 0; D2 antagonist: 40*; D2 PAM-2: -19

How did COc1ccc(C(=O)Nc2ccc(O)c3ccccc23)cc1OC do in these assays?
D2 ag-1: inconclusive; D2 PAM-1: 82*

How did CC(C)NS(=O)(=O)c1ccc(NC(=O)C(C)OC(=O)CCC(=O)c2cccs2)cc1 (stereo not drawn) do in these assays?
D2 ag-1: -2; D2 PAM-1: 6; D2 ag-2: 0; D2 antagonist: 16; D2 PAM-2: 6

Results for COc1cc(/C=C(/C(=O)O)c2ccc(-c3ccccc3)cc2)cc(OC)c1OC ?
D2 ag-1: 8; D2 PAM-1: 5; D2 ag-2: -1; D2 antagonist: -17; D2 PAM-2: 30*

How did CCc1ccc(N(CC(=O)N2CCN(Cc3ccccc3)CC2)S(C)(=O)=O)cc1 do in these assays?
D2 ag-1: -6; D2 PAM-1: -6; D2 ag-2: -1; D2 antagonist: 0; D2 PAM-2: -4

Results for CCCCCCOC(=O)c1ccc(OC(=O)c2cccnc2)cc1 ?
D2 ag-1: -4; D2 PAM-1: -15; D2 ag-2: 1; D2 antagonist: -27; D2 PAM-2: 3

Results for CC(C)(C)c1ccc(S(=O)(=O)c2cnc(SCC(=O)Nc3ccc4c(c3)OCCO4)[nH]c2=O)cc1 ?
D2 PAM-2: 6

What do the screens show for `CCCOc1ccc(NC(=O)c2c(-c3ccccc3)noc2C)cc1`?
D2 ag-1: -6; D2 PAM-1: 1; D2 ag-2: 0; D2 antagonist: 1; D2 PAM-2: -7

Results for CCOC(=O)c1c(C)oc2c1c(C=NCCO)c(O)c1ccccc12 ?
D2 ag-1: 8; D2 PAM-1: 20; D2 ag-2: 3; D2 antagonist: -25; D2 PAM-2: 12

What do the screens show for `Cc1ccc(C(=O)Nc2sc3c(c2C(=O)O)CCCCC3)o1`?
D2 ag-1: -1; D2 PAM-1: 4; D2 ag-2: 1; D2 antagonist: 32*; D2 PAM-2: 3

What do the screens show for `O=C(Nc1ccc(F)cc1)C(c1ccccc1)N1CCN(S(=O)(=O)c2ccc3ccccc3c2)CC1` (stereo not drawn)?
D2 ag-1: 1; D2 PAM-1: -10; D2 ag-2: 1; D2 antagonist: 37*; D2 PAM-2: -2

What do the screens show for `CN1/C(=C\C(=O)C[n+]2ccc(C(=O)c3ccccc3)cc2)C(C)(C)c2ccccc21`?
D2 ag-1: 6; D2 PAM-1: 53*; D2 ag-2: 2; D2 antagonist: 15; D2 PAM-2: -3

Results for Cc1cc(C(=O)CSc2nnc(N)s2)c(C)n1CCc1ccc(F)cc1 ?
D2 ag-1: -3; D2 PAM-1: -14; D2 ag-2: 0; D2 antagonist: 43*; D2 PAM-2: -5

How did OC(CNCC1CCCO1)COc1ccc(OCC(O)CNCC2CCCO2)cc1 (stereo not drawn) do in these assays?
D2 ag-1: -2; D2 PAM-1: -17; D2 ag-2: 0; D2 antagonist: -7; D2 PAM-2: 43*

How did Clc1ccccc1/C=N/N1CCN(Cc2ccccc2)CC1 do in these assays?
D2 ag-1: 0; D2 PAM-1: -6; D2 ag-2: 0; D2 antagonist: -9; D2 PAM-2: -7

What do the screens show for `C=CCC(=O)N(CC)CC1CCCN(CCc2cccc(F)c2)C1` (stereo not drawn)?
D2 ag-1: -2; D2 PAM-1: -1; D2 ag-2: 0; D2 antagonist: 49*; D2 PAM-2: -17

Results for O=C(Cn1c(=S)[nH]c2ccccc2c1=O)N1CCN(c2ccccc2)CC1 ?
D2 ag-1: -4; D2 PAM-1: -3; D2 ag-2: 3; D2 antagonist: 31*; D2 PAM-2: 3

What do the screens show for `CC(=O)C1=C(C)OC(N)=C(C#N)C1c1cc2cc(C)c(C)cc2nc1Cl` (stereo not drawn)?
D2 ag-1: -6; D2 PAM-1: -14; D2 ag-2: 0; D2 antagonist: 31*; D2 PAM-2: 0

What do the screens show for `O=C(CC1SC(N2CCCC2)=NC1=O)Nc1ccc(C(=O)NCc2ccc(F)cc2)cc1` (stereo not drawn)?
D2 ag-1: -4; D2 PAM-1: 6; D2 ag-2: -1; D2 antagonist: 7; D2 PAM-2: -3

How did Cc1cc(C)n(-c2nc(C)nc(NCc3ccccc3)n2)n1 do in these assays?
D2 ag-1: -4; D2 PAM-1: -43; D2 ag-2: 3; D2 antagonist: 7; D2 PAM-2: 1
